Only a selection was taken, and hits are over-represented in it overall.
Giardia FBPA inh = qHTS Assay for Inhibitors of Fructose-1,6-bisphosphate Aldolase from Giardia Lamblia | A8B2U2 | purified Giardia FBPA | Potency, µM (doses to about 59.6 µM), usual class: inhibitors | 0.71% of 290,000 active | AID 2451, 2010; note: nearly all actives have a fitted effect of over 55% in size
Target sequence (A8B2U2 whole entry, looked up): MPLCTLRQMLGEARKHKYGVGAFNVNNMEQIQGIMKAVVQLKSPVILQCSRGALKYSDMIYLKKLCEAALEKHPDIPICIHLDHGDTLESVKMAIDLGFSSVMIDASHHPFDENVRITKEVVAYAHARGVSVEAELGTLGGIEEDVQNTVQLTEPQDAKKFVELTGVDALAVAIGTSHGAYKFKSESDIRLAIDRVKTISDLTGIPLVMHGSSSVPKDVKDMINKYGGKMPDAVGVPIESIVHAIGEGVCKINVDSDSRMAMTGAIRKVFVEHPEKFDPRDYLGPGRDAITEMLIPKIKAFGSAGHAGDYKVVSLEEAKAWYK
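Giardia FBPA (40 nM reagent) was preincubated 10 min at RT with compound (up to 57.5 uM final), then substrate plus GAPDH/TPI/NAD/arsenate coupling system with diaphorase/resazurin was added; resorufin fluorescence (525/598 nm) was read after 20 min.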
Shiga toxin inh = A qHTS for Small Molecule Inhibitors of Shiga Toxin; Vero cells, Shiga toxin protein synthesis inhibition reporter; inhibition, % at 38.7 µM; 9.2% of 290,000 active; AID 2315, 2010; in the data active = inhibition mostly above about 28%, no sharp cut-off; inactive = mostly below about 43%
LmPK inhibitor = qHTS Assay for Inhibitors of Leishmania Mexicana Pyruvate Kinase (LmPK); Q27686; purified LmPK, Kinase-Glo ATP luminescence, 1 h; 0.37% of 290,000 active; AID 1721, 2009; Potency, µM (highest dose often 57.5 µM), most hits filed as inhibitors
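Purified LmPK (0.1 nM) converted ADP (0.1 mM) to ATP with PEP (0.5 mM) in imidazole buffer pH 7.2 with KCl and MgCl2, 1 h at room temperature. ATP was read by Kinase-Glo luminescence; data normalized to uninhibited and no-enzyme controls.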
TbPYK inhibitor = qHTS of Trypanosoma Brucei Inhibitors | pyruvate kinase (Trypanosoma brucei), Q57TT1 | Potency, µM (series often up to 76.8 µM), most hits filed as inhibitors | AID 624173, 2012 | TbPYK enzyme, Kinase-Glo Plus ATP luminescence, 45 min | 0.12% of 410,000 active; note: nearly all actives have a fitted effect of over 50% in size
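ADP (130 uM final) triggers the TbPYK reaction after compound addition; incubation is 45 min at room temperature. Kinase-Glo Plus is then added and luminescence imaged. Normalized data are fitted to concentration-effect curves.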
RE007 growth inh = qHTS Assay for Inhibitors of the HIV-1 protein Vpr | S. pombe RE007 Vpr strain, BacTiter-Glo ATP luminescence, 24 h | Potency, µM (titrated, usually from 92.2 µM), actives largely listed as inhibitors | 0.21% of 360,000 active | AID 651644, 2012; active = well fitted falling curve with a large enough effect; inconclusive = small, poorly fitted or top-dose-only effect; inactive = no such curve, though single readings can be large or run the other way; note: nearly all actives have a fitted effect of over 50% in size
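Fission yeast RE007 carrying one integrated HIV-1 vpr copy, seeded at OD 0.01 in PMG+AL medium with 23 nL pinned compound. Grown 24 h at 30 degrees; viability read by BacTiter-Glo luminescence after 5 min.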
CHX counter = Cycloheximide Counterscreen for Small Molecule Inhibitors of Shiga Toxin; 12% of 300,000 active; cell reporter, cycloheximide protein synthesis inhibition counterscreen; AID 2314, 2010; max response, %; in the data active = max response mostly above about 13%, no sharp cut-off; inactive = mostly below about 14%; note: read at 38.3 µM for the half of the compounds with a filed dose
Hits are given with their value; n = inactive; u = inconclusive; x = no result shown; + = active, no number; [ ] = another dose, or the depositor's remark. Unless noted, calls come from the whole dose curve; as a rule, active = well fitted curve in the direction sought with a large enough effect; inconclusive = small, poorly fitted or top-dose-only effect, or another doubt; inactive = no such curve, though single readings can be large; an effect the other way counts as inactive or inconclusive.

SMILES | Giardia FBPA inh | Shiga toxin inh | LmPK inhibitor | TbPYK inhibitor | RE007 growth inh | CHX counter
O=C(/C=C/c1ccccc1)Nc1nc(-c2cccs2)ns1 | x | x | x | n | x | x
O=C1NCCCC2c3cc(O)c4ccccc4c3OC12N1CCCCC1 (stereo not drawn) | 0.56µM | n | u | x | x | n
CN(CC(=O)Nc1cccc(C(F)(F)F)c1)Cc1ccccc1 | n | n | n | n | n | n
CCOC(=O)Cc1c(C)nc2cc(-c3ccc(C)cc3)[nH]n2c1=O | n | n | n | n | n | 15
COc1ccc(OCc2cc(/C=N\NC(=O)c3ccccc3)ccc2OC)cc1 | x | 72 | n | n | n | 33
Cc1ccc2cc3c(N)c(C(=O)N4CCOCC4)sc3nc2c1 | n | 103 | n | n | n | 30
Cc1cc(C(=O)NN)n[nH]1 | n | 60.9 | n | n | n | 20.1
Cc1ccc(-c2nn(-c3ccccc3)cc2/C=N/NC(=O)c2ccc(Br)o2)cc1 | n | 35.9 | n | n | n | 24.1
Nc1ccccc1Nc1cc(-c2ccccc2)[nH]n1 | n | 55 | n | n | n | 29
Cc1cccc(NC(=O)CSc2ncnc3sc(C)c(C)c23)n1 | x | n | n | n | n | n
CN(c1ccccc1)S(=O)(=O)c1ccc(NC(=O)c2ccco2)cc1 | n | n | n | n | n | n
Cc1ccc(C2=CC(c3ccc(N(C)C)cc3)n3nnnc3N2)cc1 (stereo not drawn) | n | n | n | n | n | 25.6
O=C(O)CN1C(=O)/C(=C\c2cc(Br)ccc2OCc2ccc(Cl)cc2)SC1=S | n | n | n | n | n | n
O=C(NCc1ccccn1)c1ccc(COc2ccc(Cl)cc2)o1 | n | n | n | n | n | n
Cc1cccc(Cn2nnc3c2C(=O)c2ccccc2C3=O)c1 | u | + | n | x | n[3.69 µM] | 27
O=C1/C(=C/c2cccnc2)N=C2CCCCCN12 | n | n | n | n | n | n
COc1ccc(C(=O)NC(=S)Nc2nnn(C)n2)cc1 | 1.8µM | n | n | n | x | n
CCOC(=O)C(=O)N(C)c1c(CC)nc2c(OCc3ccc(OC(F)F)cc3)cccn12 | x | x | x | n | n | x
Nc1ncnc2nc(SCCN3CCCCC3)[nH]c12 | n | n | n | n | n | n
CCCCCCCCCCCCCCCCCCCCCCO | n | n | x | n | x | n
CC(C)[C@H](NC(N)=O)C(=O)Nc1ccc(OCc2ccccc2)cc1 | n | n | n | n | n | n
CC(C(=O)O)c1ccc(N2Cc3ccccc3C2=O)cc1 (stereo not drawn) | n | 72 | u | n | n | n
O=C(O)c1ccc(-c2nc3ccccc3s2)o1 | n | 78 | n | n | n | 45
COc1ccccc1CNC(=O)c1cc(-c2ccccc2)n(Cc2cc(C)no2)n1 | x | x | x | n | n | x
OCCc1ccc(O)c(-n2nc3ccccc3n2)c1 | n | 58.9 | n | n | n | 22.3
SMILES | Giardia FBPA inh | Shiga toxin inh | LmPK inhibitor | TbPYK inhibitor | RE007 growth inh | CHX counter
O=C(OCc1ccc(F)cc1)c1ccc2c(c1)-c1ccccc1C2=O | x | n | n | n | n | n
Fc1ccc(/C=N/Nc2nn[nH]n2)cc1 | u | n | n | n | n | n
COc1ccc(Cn2c(=S)[nH]c3cc(OC)c(OC)cc3c2=O)cc1 | n | n | n | n | n | 31
COC(=O)c1ccc(NC(=O)Cn2nnc3ccccc32)cc1 | n | 67 | n | n | n | 38
Cc1cc2nc(-c3ccc(SCC(=O)N4CCc5ccccc54)nc3)[nH]c2cc1C | n | n | n | n | n | 43
O=C(c1ccccc1)N1CCN(c2ncnc3c2cnn3-c2ccccc2)CC1 | x | n | n | n | n | n
COC(=O)[C@@]1(Cc2ccccc2)[C@H]2c3cc(C(=O)N4CCCC4)n(Cc4ccsc4Br)c3C[C@H]2CN1C(=O)c1ccccc1 | n | n | n | x | x | n
COc1cc(NC(=O)CN(C)S(=O)(=O)c2cccs2)cc(OC)c1 | n | n | n | n | n | n

Source: PubChem (National Center for Advancing Translational Sciences (NCATS))
